Shown are actives, neighbours in structure and some others; about 20% of the full set was active somewhere.
Pf growth 48h – Primary qHTS for delayed death inhibitors of the malarial parasite plastid, 48 hour incubation; P. falciparum luciferase growth in erythrocytes, 48 h; Potency, µM (doses to about 28.7 µM), for inactives: top-dose activity change, negative = inhibition, most hits filed as inhibitors; 310,000 compounds, 5.9% hits; AID 504832, 2011; further: potency means the concentration at half of the fitted maximal effect; on the % scale 0 is the no-effect control and ±100 the full control effect
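Luciferase-expressing parasites in RBCs, 2% Hct / 0.1% parasitemia final; RPMI 1640 + 0.5% Albumax; 37 C, 5% CO2, one generation; luminescence read-out, lower signal = inhibition.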
Shiga toxin inh – A qHTS for Small Molecule Inhibitors of Shiga Toxin. Vero cells, Shiga toxin protein synthesis inhibition reporter. inhibition, % at 38.7 µM. 290,000 compounds, 9.2% hits. AID 2315, 2010; in the data active means inhibition mostly above about 28%, no sharp cut-off; inactive means mostly below about 43%; further: 0% is about no effect
Cycloheximide cs – Cycloheximide Counterscreen for Small Molecule Inhibitors of Shiga Toxin; 300,000 compounds, 12% hits; max response, %; cell reporter, cycloheximide protein synthesis inhibition counterscreen; in the data active means max response mostly above about 13%, no sharp cut-off; inactive means mostly below about 14%; further: read at 38.3 µM for the half of the compounds with a filed dose; 0% is about no effect
HCMV inh – qHTS Assay for inhibitors of the human cytomegalovirus (HCMV). HFF cells, HCMV-luciferase reporter, 72 h; hits give low values. activity change, negative = inhibition, % at 57.5 µM. 410,000 compounds, 4.5% hits; in the data active means activity change below about -60%; inconclusive means no clear call, values can overlap the other calls; inactive means above about -39%; further: on the % scale 0 is the no-effect control and ±100 the full control effect
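Two compound doses tested in HFFs infected with HCMV-luciferase, MOI 1 PFU/cell, 72 h at 37C. Lysate luminescence read with OneGlo; data normalized against buffer-only and 10uM Salinomycin inhibitor controls.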
Pf growth 96h – Primary qHTS for delayed death inhibitors of the malarial parasite plastid, 96 hour incubation; P. falciparum luciferase reporter growth, 96 h; 320,000 compounds, 6.9% hits; Potency, µM (doses to about 28.7 µM), inactives show at the highest dose activity change, negative = inhibition, hits mostly inhibitors; AID 504834, 2011; further: potency means the concentration at half of the fitted maximal effect; on the % scale 0 is the no-effect control and ±100 the full control effect
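Cell-based qHTS: luciferase-tagged P. falciparum in erythrocytes (2% hematocrit, 0.05% parasitemia final) incubated with compounds for 96 hours, 37 C, 5% CO2; luciferase detection reagent then added and luminescence measured.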
* hit, by the source's call; i = inactive; ? = inconclusive; · = no result given; [ ] = remark or other dose. Unless noted, the call rests on the fitted dose curve; in most records, active means well fitted inhibition curve with a large enough effect; inconclusive means small, poorly fitted or top-dose-only effect, or another doubt; inactive means no such curve, though single readings can be large or run the other way.

SMILES	Pf growth 48h	Shiga toxin inh	Cycloheximide cs	HCMV inh	Pf growth 96h
CCOc1ccccc1N(CC(=O)NCCc1ccc(OC)c(OC)c1)S(=O)(=O)c1ccccc1	?	-9	-4	6	60%
CCOC(=O)c1ccccc1NC(=O)CSc1nc(N)cc(N)n1	2%	-6	-3	-14	12µM*
O=C(COc1ccc([N+](=O)[O-])cc1)Nc1cc(S(=O)(=O)N2CCCCC2)ccc1N1CCCCC1	?	·	·	-21	?
COc1ccc(CCNC(=O)CCOc2cc(C)ccc2C)cc1OC	-7%	-6	3	-23	?
Cc1ccc(-n2cc(C(=O)c3cc(Cl)ccc3O)cc(C#N)c2=O)cc1	3.3µM*	3	-1	?	?
C(=N\Nc1nc(N2CCCCC2)nc(N2CCCCC2)n1)/c1c[nH]c2ccccc12	?	-4	10	27	6.6µM*
Cc1cccc(-n2cc(-c3ccccc3)nc2SCC(=O)Nc2ccccc2Cl)c1	·	·	·	-2	·
CCOc1ccc(S(=O)(=O)N2CCC(C(=O)Nc3cc(S(C)(=O)=O)ccc3Cl)CC2)cc1	10µM*	·	·	-32	?
O=C(NCc1ccccn1)c1ccc(OC2CCN(Cc3ccccc3O)CC2)cc1	?	-9	-3	-29	?
CCOc1ccccc1CNC(=O)C(C)n1nc(C)c2c(C)n(-c3ccccc3)nc2c1=O (stereo not given)	-19%	-10	-11	?	?
CCCCn1c(SCC(=O)N(C)C2CCS(=O)(=O)C2)nc2cc(S(N)(=O)=O)ccc21 (stereo not given)	28%	-3	-5	-61*	36%
N/C(=N\OC(=O)c1cc(Br)ccc1Cl)c1ccccn1	159%[5.75 µM]	77*	52*	144	33%
O=C1N(c2ccc(Cl)cc2)C(c2cccnc2)N2CCCN12 (stereo not given)	9%	108*	26	-5	?
CC(C)C[C@H]1CN([C@@H](CC(C)C)CN2CCC[C@@H]2CN2C(=S)NC[C@@H]2Cc2ccc(O)cc2)C(=S)N1CCc1ccccc1	·	·	·	-7	·
CCCOc1ccc(C(=O)NNC(=S)NC(=O)CC)cc1	?	-16	18	-62*	15µM*
CCCOc1ccc(N2C(=O)CC(N(CCc3ccc(OC)c(OC)c3)C(=S)Nc3ccccc3)C2=O)cc1 (stereo not given)	2.1µM*	16	13	·	?
N#CCCn1nc(-c2ccccc2)cc1Nc1ccccc1NC(=O)C(F)(F)F	-15%	-3	-4	-3	?
O=C1CC(NCc2cccs2)C(=O)N1c1ccc(Cl)cc1 (stereo not given)	·	-8	11	-27	·
CCOc1ccc2nc(NC(=O)CCC(=O)c3cccs3)sc2c1	125%	87*	30*	8	·
Cc1cccc(N2CCN(c3nc4ccccc4c4nc(-c5ccccc5)nn34)CC2)c1C	·	·	·	10	·
COc1ccccc1C1C2C(=O)N(c3ccccc3)C(=O)C2ON1c1ccccc1 (stereo not given)	1%	-18	3	7	8.3µM*
CN(CC(=O)NC1CCCCCC1)S(=O)(=O)c1ccc(Br)cc1	1%	-4	8	33	5%
Cc1cc(Nc2ccccc2)n(-c2ccccc2)n1	-13%	-11	-3	18	29%
Cc1cccc(-n2ccc(=O)c(C(=O)Nc3ccc(S(=O)(=O)Nc4nccc(C)n4)cc3)n2)c1	9%	-5	-9	37	?
CC(=O)Nc1ccc(-c2nnc(SCC(=O)Nc3ccc4c(c3)oc3ccccc34)n2C)cc1	0%	44	16*	86	?
SMILES	Pf growth 48h	Shiga toxin inh	Cycloheximide cs	HCMV inh	Pf growth 96h
COc1ccc(OC)c(NC(=O)CN(C)CC(=O)Nc2ccccc2Br)c1	-9%	-6	-3	-12	?
COc1ccc(C(=O)Nc2c(C(=O)c3ccccc3)oc3ccccc23)cc1	·	·	·	-10	·
Cc1c(OC(C)C(=O)NCCCN2CCCC2=O)ccc2c3c(c(=O)oc12)CCCC3 (stereo not given)	?	-6	-6	?	-29%
CCCC(c1nnnn1Cc1ccc(OC)cc1)N1CCN(c2ccccc2)CC1 (stereo not given)	13µM*	-8	-2	4	-26%
C/C(=N/NC(=O)CSc1nc2ccccc2n1C)c1ccncc1	?	-12	-9	-101*	0%
C/C(=N/NC(=O)Cc1ccccc1)c1ccc(C)s1	68%	-28	25*	48	46%
O=C(c1ccc(F)cc1F)N1CCN(S(=O)(=O)c2ccc3c(c2)OCCO3)CC1	?	·	·	?	9.3µM*
Cc1ccnc(Nc2nc(-c3ccc(O)cc3)cs2)c1	58%	120*	35*	15	-6%
Cc1ccc(Oc2ccc(C(F)(F)F)cc2[N+](=O)[O-])c([N+](=O)[O-])n1	40%	58	30*	6	38%
Cc1cc(Br)cc2c1N(Cc1ccccc1OC(C)C)C(=O)C2=O	·	·	·	-88*	·
O=C(Nc1cccnc1)Nc1ccc2c(c1)OCO2	132%	88*	43*	16	·
O=C(COc1ccc([N+](=O)[O-])cc1)Nc1ccc(N2CCN(C(=O)c3ccco3)CC2)cc1	14%	-16	0	?	5.2µM*
Cc1ccc(C(=O)COC(=O)CCCC(=O)Nc2cc(C(F)(F)F)ccc2Cl)cc1C	5%	-22	2	6	?
O=C(COc1ccc(Cl)cc1)Nc1ccc(N2CCN(C(=O)c3ccco3)CC2)cc1	?	-18	4	-86*	12µM*
CCC(=O)c1ccc(/C=C/c2nc3ccccc3n2C)o1	i	67*	30*	37	?
COc1cc(-c2nc(-c3ccccc3)c(-c3cccs3)[nH]2)cc(OC)c1OC	?	-26	-1	21	·
Cc1ccc2cc(CCNC(=O)C(=O)c3c[nH]c4ccccc34)c(=O)[nH]c2c1	9.3µM*	-4	7	-2	?
O=C(CSc1ccc(Cl)cc1)N1CCN(c2ccc(Cl)cc2[N+](=O)[O-])CC1	-6%	19	1	-22	4%
Cc1ccc(N2C(=O)CSC2c2ccccn2)cc1Cl (stereo not given)	?	11	25*	-11	-3%
O=C1NC2(CCCCC2)C(=O)N1c1ccc(Cl)cc1	15%	19	-2	18	4.7µM*
COc1cccc(-n2nnnc2SCC(=O)c2ccc(NC(C)=O)cc2)c1	5%	-4	-3	-37	2%[5.75 µM]
CC(=O)Nc1ccc(SCC(CC(C)C)N2CCN(C)CCC2=O)cc1 (stereo not given)	·	6	2	·	·
COc1ccc(-c2cn[nH]c2C)cc1	62%	-3	1	-21	49%
CCc1ccc(S(=O)(=O)Nc2ccc3c(c2)sc(=O)n3C)cc1	·	·	·	-18	·
Cc1cc(NC(=O)CCS(=O)(=O)c2nc(-c3ccccc3)cc(C(F)(F)F)n2)no1	0%	-16	5	-104*	-18%
Cc1cccc(C)c1NC(=O)CSc1nnc(-c2ccoc2C)n1C	0%	7	-2	13	9.3µM*
O=C(N/N=C/c1cccc(OC(=O)c2ccccc2Cl)c1)c1cccnc1	-2%	49*	25*	?	58%
O=C(NCc1ccccc1)C(c1ccc(-c2ccccc2)cc1)n1c(=O)c(-c2ccco2)nc2ccccc21 (stereo not given)	·	·	·	35	·

High-throughput results (PubChem BioAssay)
